Source: PubChem (Sanford-Burnham Center for Chemical Genomics)
Most compounds without a hit are left out; they make up all but 3% or so of the library.
SENP7 inh: inhibitors of human SENP7 protease. Q9BQF6. recombinant SENP7, Z-RLRGG-aminoluciferin luminescence, 40 min. inhibition, % at 5 µM. 1.5% of 330,000 active. AID 434973;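 active means inhibition above about 50% at the single test dose, limit read from the data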
TRAIL sens C8: caspase-8 TRAIL sensitization; inhibition (viability loss, TRAIL sensitization), % at 10 µM; 1% of 360,000 active; NB7+C8 cells + TRAIL, ATPlite viability luminescence; AID 624354;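 active means compounds causing at least 50% loss of cell viability in the single-dose screen, relative to plate controls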
PPC-1+TRAIL kill: compounds killing PPC-1 cancer cells with TRAIL present (potentiator screen, no TRAIL-free arm); PPC-1 cells + TRAIL, ATPLite viability luminescence; cell killing (% activity), % at 4 µM or 5 µM; 0.41% of 220,000 active; AID 1443;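 active means cell killing above 50% in the first pass at 4 µM, then a duplicate retest at 5 µM averaging 50% or more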
SENP8 block-1: blocks the human protease SENP8. 1.2% of 330,000 active. inhibition, % at 10 µM. purified SENP8, Z-RLRGG-aminoluciferin cleavage, luminescence. Q96LD8; in the data active means inhibition above about 50%
Target sequence (Q96LD8 whole entry, looked up): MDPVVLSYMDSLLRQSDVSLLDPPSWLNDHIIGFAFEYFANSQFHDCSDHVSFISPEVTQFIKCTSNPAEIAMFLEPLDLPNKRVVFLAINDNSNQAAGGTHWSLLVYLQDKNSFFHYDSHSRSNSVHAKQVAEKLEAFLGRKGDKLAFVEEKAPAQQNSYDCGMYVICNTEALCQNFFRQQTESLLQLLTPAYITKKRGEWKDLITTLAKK
SENP6 block: SENP6 protease inhibition; AID 2599; 1.8% of 330,000 active; inhibition, % at 10 µM; Recombinant SENP6 catalytic domain, aminoluciferin luminescence; Q9GZR1;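 active means inhibition above about 50% at the single tested dose, limit read from the data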
SENP8 block-2: blocks human SENP8 cleavage of Nedd8 substrate. 0.64% of 360,000 active. inhibition, % at 20 µM. recombinant SENP8, Nedd8 substrate fluorescence. AID 602440; in the data active means inhibition mostly above about 40%, no sharp cut-off; inactive means mostly below about 27%
Hits are given with their value.

Results for CCN1CCN(C(=O)CN(CC)S(=O)(=O)c2ccc(F)cc2)CC1 ?
SENP7 inh: inactive; TRAIL sens C8: inactive; SENP8 block-1: inactive; SENP6 block: inactive; SENP8 block-2: inactive

What do the screens show for `Cc1nn(C)c(C)c1/C=N/NC(=O)C(C)(C)Oc1ccc(Cl)cc1`?
SENP7 inh: inactive; TRAIL sens C8: inactive; PPC-1+TRAIL kill: inactive; SENP8 block-1: inactive; SENP6 block: inactive; SENP8 block-2: inactive

How did Nc1nc2ccccc2n1C(=O)c1cccs1 do in these assays?
SENP7 inh: 74.2; TRAIL sens C8: inactive; PPC-1+TRAIL kill: inactive; SENP8 block-1: 58.3; SENP6 block: inactive; SENP8 block-2: inactive

How did CSc1nnc(NC(=O)c2nc(S(=O)(=O)Cc3ccccc3)ncc2Cl)s1 do in these assays?
SENP7 inh: inactive; TRAIL sens C8: 82; SENP8 block-1: inactive; SENP6 block: inactive; SENP8 block-2: inactive

Results for Cc1cccc(NC(=O)CNC(=O)Cn2ncc(Cl)c(Cl)c2=O)c1C ?
SENP7 inh: inactive; TRAIL sens C8: 74; SENP8 block-1: inactive; SENP6 block: inactive; SENP8 block-2: inactive

Results for CCCc1cc(C(=O)N/N=C/c2ccc(CC)s2)c2ccccc2n1 ?
SENP7 inh: inactive; TRAIL sens C8: 51.3; PPC-1+TRAIL kill: inactive; SENP8 block-1: inactive; SENP6 block: inactive; SENP8 block-2: inactive

Results for COc1ccccc1/C=C/C1(C(=O)NC2CCCC2)CC(=O)N1c1ccc(C)cc1 (stereo not given) ?
SENP7 inh: inactive; TRAIL sens C8: 60; PPC-1+TRAIL kill: inactive; SENP8 block-1: inactive; SENP6 block: inactive; SENP8 block-2: inactive

How did c1cc(-c2cc3cc(N4CCOCC4)ccc3o2)cs1 do in these assays?
SENP7 inh: inactive; TRAIL sens C8: 78.9; SENP8 block-1: inactive; SENP6 block: inactive; SENP8 block-2: inactive

How did Cc1ccc(Nc2nnc(SCC(=O)c3c(N)n(C4CC4)c(=O)[nH]c3=O)s2)cc1C do in these assays?
SENP7 inh: inactive; TRAIL sens C8: 55; SENP8 block-1: inactive; SENP6 block: inactive; SENP8 block-2: inactive

How did CCOc1ccc(/C=C2\SC(=S)N(C(C(=O)O)c3ccccc3)C2=O)cc1OC (stereo not given) do in these assays?
SENP7 inh: inactive; TRAIL sens C8: inactive; PPC-1+TRAIL kill: inactive; SENP8 block-1: inactive; SENP6 block: inactive; SENP8 block-2: inactive

What do the screens show for `COc1cccc(NC(=O)N(C)C[C@@H]2OCc3cn(nn3)CCCC(=O)N([C@H](C)CO)C[C@H]2C)c1`?
TRAIL sens C8: inactive; SENP8 block-2: inactive

What do the screens show for `COc1ccc(CCNC(=O)c2cc(=O)c3cc(C)ccc3o2)cc1OC`?
SENP7 inh: inactive; TRAIL sens C8: inactive; SENP8 block-1: inactive; SENP6 block: inactive; SENP8 block-2: inactive

What do the screens show for `O=C(OCn1ncc(Cl)c(Cl)c1=O)c1ccccc1Cl`?
TRAIL sens C8: 87; PPC-1+TRAIL kill: inactive; SENP8 block-2: inactive

Results for COc1ccc(-c2nn(-c3ccccc3)cc2/C=N/NC(=O)c2ccc(Br)o2)cc1 ?
SENP7 inh: inactive; TRAIL sens C8: 69.3; PPC-1+TRAIL kill: inactive; SENP8 block-1: inactive; SENP6 block: inactive; SENP8 block-2: inactive

What do the screens show for `CCOC(=O)c1sc(NC(=S)NC(=O)c2ccccc2)nc1C`?
SENP7 inh: inactive; TRAIL sens C8: inactive; PPC-1+TRAIL kill: inactive; SENP8 block-1: inactive; SENP6 block: inactive; SENP8 block-2: inactive

How did CC(OC(=O)c1ccccc1NCCO)C(=O)NCC(=O)Nc1ccc(F)c(F)c1F (stereo not given) do in these assays?
SENP7 inh: inactive; TRAIL sens C8: inactive; SENP8 block-1: inactive; SENP6 block: inactive; SENP8 block-2: inactive

How did Cc1nnc(SCC(=O)Nc2ccccc2NC(=O)CSc2nnc(C)s2)s1 do in these assays?
SENP7 inh: inactive; TRAIL sens C8: inactive; PPC-1+TRAIL kill: inactive; SENP8 block-1: inactive; SENP6 block: inactive; SENP8 block-2: inactive

Results for O=[N+]([O-])c1cc(C(F)(F)F)ccc1N1CCN(S(=O)(=O)c2ccc3ccccc3c2)CC1 ?
SENP7 inh: inactive; TRAIL sens C8: inactive; PPC-1+TRAIL kill: inactive; SENP8 block-1: inactive; SENP6 block: inactive; SENP8 block-2: 40.0

Results for CC1CCN(c2ccc(C(=O)O)cc2NS(=O)(=O)c2ccc(Br)cc2)CC1 ?
SENP7 inh: inactive; TRAIL sens C8: inactive; PPC-1+TRAIL kill: inactive; SENP8 block-1: inactive; SENP6 block: inactive; SENP8 block-2: inactive

What do the screens show for `Cc1cc(N=Nc2c(O)c3ccccc3[nH]c2=O)ccc1N=Nc1ccc(C(=O)N(C)C)cc1`?
SENP7 inh: inactive; TRAIL sens C8: inactive; PPC-1+TRAIL kill: inactive; SENP8 block-1: inactive; SENP6 block: inactive; SENP8 block-2: inactive
